The record followed here is PubChem BioAssay (NCI).

The panel holds about 83,000 compounds, 20% with a hit somewhere; the sample as a whole holds those more often.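 Activity criterion: percent growth below 10, measured after cells in 96-well plates were exposed to a single compound concentration for 48 hours.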 Unmarked numbers belong to inactive results. Active and inactive are the calls of the source.

Some test systems named below: SK-MEL-2 melanoma; EKVX NSCLC; SN12C renal; UO-31 renal; TK-10 renal; ACHN renal; CAKI-1 renal; A498 renal; CCRF-CEM leukemia; MOLT-4 leukemia.
Holding throughout (experiment): NCI-60 one-dose screen, 48 h (100 = growth as untreated, 0 = no growth, -100 = all killed)
Holding throughout (details): 10 µM unless noted

`COc1ccc(OC)c(-c2c(C#N)c(-c3ccco3)nc3c2c(-c2ccccc2)nn3-c2ccccc2)c1`: the growth in the test on SK-MEL-2 melanoma is 99.4%; in the test with EKVX NSCLC it was 87.1%; in the test on SN12C renal, 94.6%; with UO-31 renal, 84.1%; with TK-10 renal, 98%; with ACHN renal, 96.4%. Moreover, the growth with CAKI-1 renal was 82.3%; in the test with A498 renal it was 98.5%; in the test on CCRF-CEM leukemia it was 94.1%; in the test with MOLT-4 leukemia, 96.3%.
In the case of `O=C(O[C@@H]1Cc2c(O)cc(O)cc2O[C@@H]1c1cc(O)c(O)c(O)c1)c1cc(O)c2c(c1)OCO2`, the growth was 102% in the test with SK-MEL-2 melanoma; 102% with EKVX NSCLC; 98.6% in the test on SN12C renal; 92.2% in the test on UO-31 renal; 88.4% with TK-10 renal; 112% with ACHN renal. Besides, the growth was 94.4% in the test with CAKI-1 renal, 117% in the test on A498 renal, 93% in the test with CCRF-CEM leukemia and 81.5% in the test on MOLT-4 leukemia.
For the molecule `C=C(C)[C@@H]1CC[C@]2(C)[C@H](CC=C3[C@@H]4CC(C)(C)CC[C@]4(C=O)CC[C@]32C)[C@@]1(C)CCCN`, the growth in the test with SK-MEL-2 melanoma was 109%; with EKVX NSCLC, 94.5%; in the test on SN12C renal, 66.7%; with UO-31 renal, 44.6%; in the test on TK-10 renal it was 81.4%; in the test on ACHN renal it was 88.4%. For the same molecule, the growth in the test on CAKI-1 renal was 61.1%; with A498 renal, 97%; in the test with CCRF-CEM leukemia, 52.9%; with MOLT-4 leukemia it was 35.5%.
For `O=C(/C=C/c1cccc(O)c1)c1ccccc1O`, the growth is 84.1% in the test with SK-MEL-2 melanoma; 86.9% in the test on EKVX NSCLC; 83.7% with SN12C renal; 73.9% with UO-31 renal; 121% in the test on TK-10 renal; 86.9% with ACHN renal. In addition, the growth in the test with CAKI-1 renal is 50.4%; with A498 renal, 106%; in the test with CCRF-CEM leukemia, 47.1%; in the test on MOLT-4 leukemia, 66.9%.
For the molecule `N#C/C(=C\c1ccc(-c2ccc(Cl)cc2)o1)c1nc(-c2ccco2)cs1`, the growth was 102% with SK-MEL-2 melanoma; 48.6% in the test with EKVX NSCLC; 92.8% in the test with SN12C renal; 74.3% in the test with UO-31 renal; 62.2% in the test with TK-10 renal; 101% in the test with ACHN renal. The growth in the test with CAKI-1 renal is 89.3%; with A498 renal, 108%; with MOLT-4 leukemia it was 97.5%.
`CC1(C)NCCC[C@]2(C)[C@H]3CC[C@@H]4[C@H]5[C@H](C(=O)/C=C/c6ccccn6)CC[C@]5(CO)CC[C@@]4(C)[C@]3(C)CC[C@@H]12`: the growth is 108% in the test on SK-MEL-2 melanoma; 101% in the test on EKVX NSCLC; 62.4% in the test on SN12C renal; 66.8% in the test with UO-31 renal; 176% in the test on TK-10 renal; 73.4% in the test on ACHN renal. Besides, the growth is 32.7% in the test with CAKI-1 renal, 84% in the test with A498 renal, 12.3% in the test on CCRF-CEM leukemia and 3.77% (active) in the test on MOLT-4 leukemia.
For `Cc1ccc(-c2nc([P+](c3ccccc3)(c3ccccc3)c3ccccc3)c(N3CCOCC3)o2)cc1`, the growth is -18.7% (active) in the test with SK-MEL-2 melanoma; 17.6% in the test on EKVX NSCLC; 1.43% (active) with SN12C renal; 12% with UO-31 renal; 20.8% with TK-10 renal; 8.24% (active) with ACHN renal. The growth is 13.1% with CAKI-1 renal, 8.32% (active) in the test on CCRF-CEM leukemia and -8.12% (active) in the test with MOLT-4 leukemia.
Take `N#CC1=C(N)Oc2ccc3ccccc3c2C1c1ccccc1Cl` (centres undefined): the growth in the test with SK-MEL-2 melanoma is 45.9%; with EKVX NSCLC, 42.5%; in the test with SN12C renal it was 50%; with UO-31 renal, 48.9%; in the test on TK-10 renal, 118%; in the test with ACHN renal, 49.9%. In addition, the growth was 34.5% in the test with CAKI-1 renal, 40.1% in the test with A498 renal, 26.1% in the test on CCRF-CEM leukemia and 26.7% in the test with MOLT-4 leukemia.
For `Fc1ccc(Nc2nc(Nc3ccc(-c4nc5ccccc5[nH]4)cc3)nc(N3CCCC3)n2)cc1`, the growth with SK-MEL-2 melanoma was 95.2%; in the test with EKVX NSCLC it was 71.9%; in the test with SN12C renal, 81.2%; with UO-31 renal it was 68.1%; in the test with TK-10 renal it was 151%; in the test on ACHN renal it was 73.1%. Besides, the growth in the test on CAKI-1 renal is 88%; in the test with A498 renal, 75.3%; with MOLT-4 leukemia, 48.2%.
For the molecule `CCCCC/C(=C\c1ccccc1)C1OC(C)C(C)O1` (centres undefined), the growth with SK-MEL-2 melanoma was 83.5%; with EKVX NSCLC, 103%; in the test on SN12C renal it was 97.2%; with UO-31 renal, 101%; in the test with TK-10 renal it was 91%; with ACHN renal, 101%. In addition, the growth was 93.6% in the test with CAKI-1 renal, 105% in the test on A498 renal and 110% in the test with MOLT-4 leukemia.
As to `O=C(N/N=C\c1ccccc1O)C1CC1`, the growth in the test with SK-MEL-2 melanoma was 103%; in the test with EKVX NSCLC, 109%; in the test with SN12C renal, 93.6%; in the test on UO-31 renal, 71%; in the test on TK-10 renal, 118%; in the test with ACHN renal, 108%. The growth with CAKI-1 renal was 115%; with A498 renal it was 113%; in the test on CCRF-CEM leukemia, 83.7%; with MOLT-4 leukemia, 101%.
Consider `O=c1[nH]c2c3ccncc3cc(-c3cccc(Cl)c3)c2c2cnccc12`, for which the growth is 64.1% in the test on SK-MEL-2 melanoma; 74.8% in the test with EKVX NSCLC; 57.1% with SN12C renal; 30.6% in the test with UO-31 renal; 0.334% (active) with TK-10 renal; 17.2% with ACHN renal. The growth with CAKI-1 renal is 63.3%; in the test with A498 renal it was 50.2%; with MOLT-4 leukemia, 76.9%.
In the case of `N#C/C(=C\c1ccc(-c2ccc(Br)cc2)o1)c1nc(-c2ccco2)cs1`, the growth is 103% with SK-MEL-2 melanoma; 41.6% in the test on EKVX NSCLC; 92.3% in the test with SN12C renal; 74.7% in the test with UO-31 renal; 38.7% in the test with TK-10 renal; 95.8% with ACHN renal. For the same molecule, the figures for the growth with CAKI-1 renal, in the test with A498 renal and in the test on MOLT-4 leukemia were 88.8%, 101% and 94.2%, respectively.
Take `COc1ccc(/C=C(\C#N)c2cc3ccccc3n2S(C)(=O)=O)cc1`: the growth in the test on SK-MEL-2 melanoma was 101%; in the test on EKVX NSCLC, 85.9%; in the test with SN12C renal, 90.8%; in the test on UO-31 renal it was 56.2%; with TK-10 renal, 125%; in the test on ACHN renal it was 91.2%. Besides, the growth with CAKI-1 renal is 53.2%; in the test on A498 renal, 99.2%; with CCRF-CEM leukemia, 86%; in the test with MOLT-4 leukemia, 89.8%.
